Screens: PubChem, National Center for Advancing Translational Sciences (NCATS)
Rows were chosen to be rich in hits. Some 19% of all compounds tested hit in one or more screens of this group.
IL1B secr inh: inhibitors of inflammasome signaling (IL-1 beta secretion) | THP-1 LPS/ATP IL-1B secretion, AlphaLISA, 16 h; active compounds read low | activity change, % at 57.5 µM | 360,000 compounds, 4.7% hits | AID 743279; in the data active = activity change below about -50%; inconclusive = mostly about -30% to -49%; also: % is scaled to controls: 0 for no effect and ±100 for the full control effect
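THP-1 cells pretreated 1 hr with compounds (up to 57.5 uM final), then stimulated with LPS (250 ng/mL final) plus ATP (1.25 mM final); secreted IL-1B measured by AlphaLISA after 16 hr, decreased signal indicating inhibition.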
TDP1 cell CPT: growth inhibition of DT40 Tdp1-/-;hTDP1 cells with camptothecin (screen for TDP1 inhibitors); AID 686979; chicken DT40 Tdp1-/-;hTDP1 cells + 20 nM CPT, ATP luminescence, 48 h; 420,000 compounds, 12% hits; Potency, µM (doses to about 46.2 µM), for inactives: at the highest dose activity change, negative = growth inhibition, usual class: inhibitors; also: potency is read from the fitted curve at half-maximal effect; % is scaled to controls: 0 for no effect and ±100 for the full control effect; nearly all actives have a fitted effect of over 55% in size
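Chicken DT40 Tdp1-/- cells complemented with human TDP1, 400 cells/well, exposed to compounds plus 20 nM camptothecin for at least 48 h at 37 C; viability read as ATP content by CellTiter-Glo luminescence.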
SW480 rereplic: inducers of DNA re-replication in SW480 colon cancer cells. SW480 DNA re-replication, Hoechst DNA content imaging, 48 h. Potency, µM (doses to about 46.1 µM), without a hit: top-dose re-replication activation, usual class: activators. 340,000 compounds, 1.8% hits. AID 624297; also: potency is read from the fitted curve at half-maximal effect; % of control where 0% means no effect; nearly all actives have a fitted effect of over 55% in size
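Per well, 250 cells were exposed to pinned compound for 48 hr. Nuclear DNA was visualised with Hoechst (40 min, 37 C) and total object intensity recorded by fluorescence scanning.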
MCF10A rereplic: inducers of DNA re-replication in MCF 10A breast cells; MCF 10A DNA re-replication, Hoechst nuclear intensity, 48 h; Potency, µM (top dose mostly 46.1 µM), without a hit: top-dose activity, positive = re-replication, usual class: activators; 350,000 compounds, 2.9% hits; AID 624296; also: potency is read from the fitted curve at half-maximal effect; % of control where 0% means no effect; nearly all actives have a fitted effect of over 50% in size
TDP1 cell noCPT: qHTS for Inhibitors of human tyrosyl-DNA phosphodiesterase 1 (TDP1): qHTS in cells in absence of CPT | 420,000 compounds, 15% hits | DT40 Tdp1-/- hTDP1 cells, no CPT, ATP luminescence, 48 h | Potency, µM (doses to about 46.2 µM), for inactives: at the top dose activity change, negative = growth inhibition, hits mostly inhibitors | AID 686978, 2013; also: potency is read from the fitted curve at half-maximal effect; % is scaled to controls: 0 for no effect and ±100 for the full control effect; nearly all actives have a fitted effect of over 55% in size
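Readout: luminescence from CellTiter-Glo after 30 min in the dark at RT. Cells: DT40 Tdp1-/- with stable hTDP1, 400/well. Exposure: compounds alone, ≥48 hr, 37 °C.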
BCR signal inh: blocks chronic active B-cell receptor signaling | ABC-DLBCL IkBa-CBG/CBR reporter, luminescence ratio, 4 h | Potency, µM (highest dose often 46.1 µM), without a hit: at the top dose activity change, negative = inhibition, most hits filed as inhibitors | 340,000 compounds, 0.05% hits | AID 493014; active = well fitted inhibition curve with a large enough effect in the signal ratio, with a control signal flat, not every such curve was filed as active; inconclusive = small, poorly fitted or top-dose-only effect, or effect the other way, or a change in a side signal; the % refers to the signal ratio;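 also: potency is read from the fitted curve at half-maximal effect; plate controls were basal doxycycline-induced cells for no effect and cells given 10 µM MG132 for full effect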
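Concentration-response series (up to 46 uM) were applied to TMD8 dual-reporter cells for 4 h at 37C with doxycycline. Green/red ratio, after filter-overlap correction, defined %Activity; red signal alone was normalised to basal cells and zero luminescence.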
Numbers without * were called inactive; i = inactive; u = inconclusive; x = no result shown; [ ] = remark or other dose. Unless noted, calls follow the shape of the dose curve; as a rule, active = well fitted curve in the direction sought with a large enough effect; inconclusive = small, poorly fitted or top-dose-only effect, or another doubt; inactive = no such curve, though single readings can be large; an effect the other way counts as inactive or inconclusive.

SMILES | IL1B secr inh | TDP1 cell CPT | SW480 rereplic | MCF10A rereplic | TDP1 cell noCPT | BCR signal inh
Cc1ccc(S(=O)(=O)c2nc(-c3ccccc3Cl)oc2N(C)C)cc1 | 33.9 | 7.31µM* | u | 12.1% | 10.3µM* | 3.4%
Cc1ccc(-c2ccc(CN3C(C(C)C)C(=O)N(Cc4cn(CC5CCCCC5)nn4)CCS3(=O)=O)cc2)cc1 (configuration not stated) | -24.2 | 11.6µM* | x | x | 8.2µM* | x
CCCN1C(=O)c2cc(C(=O)Nc3cccc(C(C)=O)c3)ccc2C1Nc1cccc(C(C)=O)c1 (configuration not stated) | 0.0 | 8.2µM* | 4.6% | 9.0% | 14.6µM* | -19.1%
CCOC(=O)c1c(C)c(C)n(Cc2ccc(OC)c(OC)c2)c1C | -3.0 | 20.6µM* | -696.7% | 10.7% | 18.4µM* | u
CCN1CCN(C(=O)c2nn(C)c3c2CS(=O)(=O)c2ccccc2-3)CC1 | 47.5 | 5.2% | u | 1.0% | 7.5% | -0.3%
Cc1cc(/C=C/c2nc3ccccc3s2)ccc1N(C)C | x | 1.41µM* | x | x | 1µM* | x
CCCCN(CCCC)CCCNC(=O)c1ccc2nc(N3CCCCC3)sc2c1 | x | u | x | x | 23.1µM* | x
Cc1ccc(S(=O)(=O)CCN2CCN(c3ccccc3)CC2)cc1 | -18.9 | -13.3% | -6.1% | u | -7.7% | -0.4%
CCOc1ccc(N(CC(=O)N2CCN(c3ccc(F)cc3)CC2)S(=O)(=O)c2c(C)noc2C)cc1 | -24.3 | 25.9µM* | 23.1µM* | -1.0% | u | -1.4%
O=C(N/N=C/c1ccc(O)cc1)Nc1cccc2nsnc12 | -97.6* | -11.7% | 14.6µM* | u | 20.6µM* | u
Cc1ccccc1C(=O)Nc1cccc(NC(=O)c2ccc(F)cc2)c1 | -50.3* | -18.0% | -9.1% | 3.0% | u | u
O=C(CSc1nc(-c2ccco2)cc(C(F)(F)F)n1)N1CCN(Cc2ccccc2)CC1 | -14.7 | u | 1.2% | 20.4% | u | -1.1%
O=C(/C=C/c1ccc2c(c1)OCO2)c1ccc[nH]1 | -94.7* | 23.5% | 3.0% | -1.9% | u | u
Cn1cccc1C(=O)N1CCC2(CC1)CN(C(=O)Nc1cccc(F)c1)C2 | x | -9.6% | x | x | u | x
Cc1ccc(C)c(OCCC(=O)OCC(=O)Nc2ccc(Cl)cn2)c1 | 43.3 | -4.8% | 18.4µM* | -0.8% | -9.5% | -2.1%
CCN1CCN(S(=O)(=O)CC2(C)C3CCC2(C)C(=O)C3Br)CC1 (configuration not stated) | -5.6 | -6.9% | -0.5% | 7.1% | 0.9% | u
CCC1CN(C(=O)Nc2ccc(C(=O)O)cc2)c2cc(Cl)ccc2O1 (configuration not stated) | x | -26.6% | x | x | -29.4% | x
O=C(O)c1cccc(/C=C2/C[C@@H]3[C@@H](/C=C/[C@@H](O)C4CCCCC4)[C@H](O)C[C@@H]3O2)c1 | x | -3.3% | x | x | -9.3% | x
COc1ccc(Cl)cc1NC(=O)COc1cccc2c(=O)n(C)ccc12 | x | -1.7% | x | x | u | 28.6%
COC(=O)CCNC(=O)Cc1c(C)n(C(=O)c2ccc(Cl)cc2)c2ccc(OC)cc12 | 22.3 | u | -4.6% | -4.7% | u | u
O=C(NCc1cnn(-c2ccccc2)c1)C1CCC(=O)N(C2CC2)C1 (configuration not stated) | 74.2 | 4.3% | -1.7% | 10.6% | 2.0% | 1.2%
COc1ccc(-c2nc3ccccc3n2Cc2ccccc2)cc1 | -0.6 | 18.4µM* | -4.8% | 6.0% | 8.2µM* | 0.4%
COc1ccc(NC(=O)COC(=O)C23CC4CC(CC(NC(C)=O)(C4)C2)C3)cc1S(=O)(=O)N1CCOCC1 | 6.7 | 25.9µM* | -2.6% | -2.1% | 16.4µM* | -1.2%
CCOc1ccccc1-c1nc(CN2CCN(C(=O)c3ccco3)CC2)c(C)o1 | -0.9 | -9.4% | -6.1% | 1.3% | -19.9% | -11.2%
c1ccc(-c2ccccc2OCCCCn2ccnc2)cc1 | -57.9* | 23.1µM* | -2.8%[9.22 µM] | 1.0% | 25.9µM* | 0.4%
SMILES | IL1B secr inh | TDP1 cell CPT | SW480 rereplic | MCF10A rereplic | TDP1 cell noCPT | BCR signal inh
CCCOc1ccc(CN(C(=O)c2nc(SC(C)C)ncc2Cl)C2CCS(=O)(=O)C2)cc1 (configuration not stated) | x | u | x | x | 14.6µM* | x
CCOc1ccccc1N1CCN(C(=O)CC(C)C)CC1 | -2.6 | -12.2% | -6.0% | -1.3% | -13.9% | -1.6%
COc1ccc(C(=O)OCC(=O)NC(=O)NC2CCCC2)cc1[N+](=O)[O-] | 27.9 | -1.3% | 3.1% | -2.9% | -3.2% | -12.7%
Cc1ccc(-c2ccc(CN3C(CC(C)C)C(=O)N(Cc4cn(CC5CCCCC5)nn4)CCS3(=O)=O)cc2)cc1 (configuration not stated) | 5.7 | 20.6µM* | x | x | 16.4µM* | x
COc1ccc(N2CCN(C(=O)CCC(=O)N3CC(C)Oc4ccccc43)CC2)cc1 (configuration not stated) | -14.7 | u | -0.5% | 1.0% | u | -18.8%
Cc1ccc(C)c(OCCC(=O)OCC(=O)Nc2cccnc2Cl)c1 | -8.0 | 14.6µM* | 4.0% | u | u | x
Cc1cccc2cc(CN(Cc3ccccc3)C(=O)N(C)C)c(=O)[nH]c12 | 59.9 | u | -7.2% | 1.7% | u | 3.1%
CC(C)C1N(C(=O)N2CCOCC2)CCN1S(=O)(=O)c1ccccc1 (configuration not stated) | 7.2 | -1.7% | 1.7% | -9.3% | 11.1% | 2.1%
CCOC(=O)N1CCC(NS(=O)(=O)c2ccc(NC(C)=O)c(Cl)c2)CC1 | 14.0 | 23.1µM* | u | u | 8.2µM* | 3.2%
COc1ccccc1-c1nc(S(=O)(=O)c2ccc(Cl)cc2)c(N(C)C)o1 | 24.0 | -6.3% | -14.8% | u | 2.4% | -0.9%
CCOC(=O)N1CCN(C(=O)c2cn(C)c3ccc(S(=O)(=O)N(C)C4CCCCC4)cc3c2=O)CC1 | -1.9 | -9.6% | -14.8% | -8.2% | 2.1% | 0.8%
COc1ccccc1C(=O)Nc1ccc2c(c1)nc(CCNC(=O)c1ccco1)n2C | -19.8 | 1.3µM* | 5.17µM* | u | 0.92µM* | u
Cc1cccn2c(=O)c3cc(C(=O)NC4CCS(=O)(=O)C4)n(Cc4ccccc4)c3nc12 (configuration not stated) | 1.3 | -4.9% | 2.59µM* | 13µM* | 2.4% | -2.9%
CCc1nn(CC(=O)Nc2ccc(NC(C)=O)cc2)c(=O)c2cc3sccc3n12 | x | -20.8% | x | x | -20.6% | x
